Source: PubChem BioAssay (The Scripps Research Institute Molecular Screening Center)
The list is not random: actives were taken first. Their share in the collection is about 2.3%.
UHRF1 binding: blocks human UHRF1 binding to methylated DNA; UHRF1 binding to methylated oligo, TR-FRET; inhibition, % at 4.4 µM; actives 0.75% (n = 370,000); in the data active means inhibition above about 21%;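 further: UHRF1 SRA domain binding a hemimethylated CpG hairpin DNA probe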
PLCb3 inh: blocks human PLC-beta3 enzyme activity; inhibition, % at 12.2 µM; AID 720704; actives 0.18% (n = 370,000); Purified PLC-beta3, fluorogenic substrate, fluorescence; in the data active means inhibition above about 11%
MBD2 DNA inh: inhibitors of human MBD2 binding to methylated oligonucleotide. Q9UBB5. actives 0.31% (n = 370,000). inhibition, % at 4.4 µM. AID 686964. TR-FRET; in the data active means inhibition above about 13%
PLCg1 inh: PLC-gamma1 (human) inhibition, primary screen. P19174. purified PLC-gamma1, fluorogenic substrate, fluorescence. inhibition, % at 12.2 µM. actives 0.84% (n = 370,000); in the data active means inhibition above about 9.5%
LEDGF integ inh: blocks HIV-1 LEDGF/p75-dependent DNA integration | TR-FRET IN-LEDGF/p75 DNA integration, Eu/Cy5 | inhibition, % at 3.7 µM | actives 0.64% (n = 370,000) | AID 743269;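 active means inhibition above the screen-wide mean plus 3 SD, cut at about 13% in these data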;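 further: signal is the Cy5 over europium emission ratio at 671 and 618 nm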
IN multimer up: counter-screen for LEDGF/p75 integration inhibitors: HIV-1 integrase multimerization activators; AID 1053131; TR-FRET HIV-1 integrase multimerization, biochemical; actives 17% (n = 2,000); activation, % at 7.7 µM; shares compounds with LEDGF integ inh; in the data active means activation above about 8.9%
TRFRET interf: optically interferes with TR-FRET readout in LEDGF counter-screen. 2,000 tested, under 10 active. shares compounds with LEDGF integ inh. inhibition, % at 7.7 µM. TR-FRET optical interference counterscreen, HIV-1 IN multimerization;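 active means inhibition above the mean over all tested compounds plus 3 SD, which no compound reached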
IN-LEDGF confirm: LEDGF/p75-dependent HIV-1 integration inhibition, confirmation | shares compounds with LEDGF integ inh | TR-FRET LEDGF/p75-dependent HIV-1 integration, biochemical | inhibition, % at 3.7 µM | actives 36% (n = 2,000) | AID 1053136; in the data active means inhibition above about 14%
Hits are given with their value; - = inactive; . = not tested or not shown.

SMILES	UHRF1 binding	PLCb3 inh	MBD2 DNA inh	PLCg1 inh	LEDGF integ inh	IN multimer up	TRFRET interf	IN-LEDGF confirm
O=C(NC1CCCCN(Cc2ccc(OC(F)(F)F)cc2)C1=O)c1cccc(F)c1 (centres undefined)	-	-	-	-	-	.	.	.
COc1cc(NC(=O)CN2CCCCCC2)cc(OC)c1	-	-	-	-	19	-	-	-
Cc1cc(=O)[nH]c(-n2[nH]c(C)cc2=O)n1	-	-	-	-	-	.	.	.
Cc1oc(CC(C)C)cc1C(=O)NCCCC(=O)O	-	-	-	-	-	.	.	.
CC(C=CC(O)=C1C(=O)CNC1=O)=C[C@@H](C)C1OC2(C)OC(C(=O)C3O[C@@]32C)C1C (some centres undefined)	-	-	-	-	22	-	-	-
COC(=O)[C@]12C[C@H](CC(=O)NCc3cccc4ccccc34)C(=O)N(Cc3ccco3)C1=C[C@H](C(C)C)O[C@@H]2C1CC1	-	-	-	-	-	.	.	.
Cc1ccc(S(=O)(=O)/N=C2\C=C(Nc3cccc(C(=O)O)c3)C(=O)c3ccccc32)c(C)c1	-	-	-	-	-	.	.	.
N#Cc1c(NC(=O)CSc2ncnc3sccc23)oc(-c2ccco2)c1-c1ccco1	-	-	-	-	26.9	13.6	-	57.6
COc1ccc(-c2ocnc2C(=O)Nc2ccc(N3CCOCC3)cc2N2CCOCC2)cc1OC	-	-	-	-	-	.	.	.
S=c1[nH]nc(-c2ccco2)n1/N=C/C=C/c1ccco1	25.9	-	-	-	21.1	15.9	-	74.0
COc1cccc2c1[C@H](/C=C/c1ccccc1)[C@@H]([C@H](O)CO)OC2	-	-	-	-	-	.	.	.
CCOc1cc(/C=C2\C(=O)N(CCC#N)N=C2C)ccc1OCC(N)=O	-	-	-	-	15.4	-	-	-
Nc1ccccc1C(O)(Cc1ccccc1)c1ccccc1 (centres undefined)	-	-	-	-	87	-	-	-
COc1ccc(CC(=O)O/N=C(\N)Cc2cccc3ccccc23)cc1	-	-	-	-	14.0	-	-	-
CC1(C(=O)NS(=O)(=O)c2cccc(Cl)c2)CCN1C(=O)Cc1ccc(-c2ccccc2)cc1 (centres undefined)	-	-	-	-	-	.	.	.
O=c1c(O)c(-c2ccc(O)c(O)c2)oc2cc(O)cc(O)c12	-	-	-	-	89.4	40.7	-	88.4
Cc1nnc(-c2ccc(Oc3ccc(Br)cc3)c([N+](=O)[O-])c2)o1	-	-	-	-	16.4	-	-	-
O=C(/C=C/c1ccco1)Nc1sc2c(c1C(=O)O)CCC2	33	-	-	-	21	-	-	-
COc1cccc(/C=C2\CC3(OC(=O)c4ccc(Cl)cc4)CCCN2C3)c1 (centres undefined)	-	-	-	-	-	.	.	.
O=c1cc(-c2ccc(Cl)c(Cl)c2)[nH][nH]1	-	-	-	-	14.8	-	-	13.7
COC(=O)[C@]12C[C@H](CC(=O)N3CCN(C(=O)c4ccco4)CC3)C(=O)N(Cc3cccc4ccccc34)C1=C[C@H](COCc1ccccc1)O[C@@H]2C	-	-	-	-	-	.	.	.
CN=c1scc(-c2ccccc2F)n1/N=C/c1ccc(O)c(O)c1O	-	-	-	-	21.8	-	-	27.9
C[C@H](NC(=O)[C@@H]1CSC2c3ccccc3C(=O)N21)C(=O)NCCc1ccccc1 (some centres undefined)	-	-	-	-	-	.	.	.
O=C1CCC[C@H]2C[C@H](NCc3ccccc3F)CC[C@]23CCCN13	-	-	-	-	-	.	.	.
CCCNC(=O)C1(C)CCN(CCC(=O)c2ccc(Br)cc2)C1 (centres undefined)	-	-	-	-	62.9	-	-	-
SMILES	UHRF1 binding	PLCb3 inh	MBD2 DNA inh	PLCg1 inh	LEDGF integ inh	IN multimer up	TRFRET interf	IN-LEDGF confirm
C=C(C)/C=C1/CN(Cc2ccc3c(c2)OCO3)C(=N)N1C(=O)OCc1ccccc1	-	-	-	-	-	.	.	.
COc1cccc(-n2c(SCc3cc(=O)oc4cc(O)c(O)cc34)nc3ccccc3c2=O)c1	-	-	-	-	27.1	13.9	-	72.3
O=C(OCCCCSc1nnc(-c2cccc3ccccc23)o1)c1ccc(F)cc1	-	-	-	-	-	.	.	.
CC(C)C[C@@H](CNCC(=O)[C@H](C)NC(=O)c1[nH]cnc1C(=O)N[C@@H](C)CN)NC(=O)c1nc[nH]c1C(=O)N[C@@H](CO)C(=O)O	-	-	-	-	-	.	.	.
CC(=O)CC[C@H]1CC[C@]2(CCCN(C(=O)c3ccco3)C2)O1	-	-	-	-	-	.	.	.
c1coc(CSSCc2ccco2)c1	82.7	-	31.6	13.1	46.2	-	-	-
COC(=O)/C(=C/Nc1ccc(O)cc1)[N+](=O)[O-]	-	-	-	-	25	-	-	-
COC(=O)[C@]12CCCCC=C1N(Cc1cccc3ccccc13)C(=O)[C@H](CC(=O)N1CCCCC1)C2	-	-	-	-	82.3	-	-	-
COC(=O)c1cccc(OCC(C)CN2CCC(C(O)(c3ccccc3)c3ccccc3)CC2)c1 (centres undefined)	-	-	-	-	-	.	.	.
COc1ccc2c(c1)Cc1sc(NC(C)=O)nc1-2	-	-	-	-	14.7	-	-	26.9
Cc1ccc(S(=O)(=O)c2nc(-c3ccco3)oc2SC(C)C)cc1	-	-	-	-	16.4	-	-	-
CCC(CO)Oc1cc(NC(=O)c2ccc(F)cc2)c2ncn(C(C)C)c2c1 (centres undefined)	-	-	-	-	-	.	.	.
COc1ccc(N2CCN(C(=O)c3ccc4c(c3)[nH]c(=S)n3c5ccccc5nc43)CC2)cc1	43.3	-	-	-	14.9	-	-	-
COCCCNc1nc(SCc2ccccc2)nc2sc3c(c12)CCC3	-	-	-	-	13.9	-	-	-
C#CCNC(=O)C[C@H]1C[C@@]2(C(=O)OC)C(=C[C@H](C(C)(C)C)O[C@@H]2C)N(Cc2cccc3ccccc23)C1=O	-	-	-	-	-	.	.	.
O=C(/C=C/c1ccco1)Nc1cc(Cl)ccc1C(=O)O	-	-	-	-	-	.	.	.
O=c1/c(=C/c2ccco2)sc2n1CN(c1ccccc1)CN=2	-	-	-	-	17.4	-	-	-
CC1CN(c2nc3ccccc3nc2SCC(=O)N2CCN(S(=O)(=O)c3ccccc3)CC2)CC(C)O1 (centres undefined)	-	-	-	-	-	.	.	.
COC(=O)[C@]12C[C@H](CC(=O)NCCc3ccccc3OC)C(=O)N(CCc3ccc(OC)c(OC)c3)C1=C[C@H](C1CCCC1)O[C@@H]2C	-	-	-	-	-	.	.	.
O=C1/C(=C/c2ccco2)SC(=S)N1C1CCS(=O)(=O)C1 (centres undefined)	31.7	-	-	-	47.9	-	-	27.3
NC(=O)/C(=C\c1ccc([N+](=O)[O-])o1)c1ccco1	-	-	-	-	22.1	-	-	27.9
CCOC(=O)c1ccc(NC(=O)c2nc[nH]c2C(=O)NC)cc1	-	-	-	-	18.3	-	-	-
CCC1(CC)Cc2ccccc2-c2nc(NCCCO)[nH]c(=O)c21	-	-	-	-	13.5	-	-	-
O=Cc1cc(N=Nc2ccccc2Cl)ccc1O	-	-	-	-	17.1	-	-	49.4
